{"source": "PubChem BioAssay", "note": "The source made the active and inactive calls.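 How the source made its calls, unless noted: active means inhibition at or above 50% at 10 µM; inactive means inhibition below 50%.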"}
{"test": "inhibitors of Sendai virus-induced IRF3 signaling, primary screen, TLR/RLR signaling modifier project, cell-based, Sendai virus stimulus, luciferase, 10K MLSCN set (AID 602276);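 further: firefly luciferase from ISG56 promoter only with Renilla not read in this screen; 0% = Sendai virus plus DMSO and 100% = medium plus DMSO without virus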", "details": "HEK293 RL24 IRF3 luciferase reporter, at 10 µM, stronger effect = higher value"}
{"smiles": "CC1=C(C(N)=O)C(c2ccc(Cl)cc2Cl)n2ncnc2N1", "note": "(stereo not given)", "inhibition": "29.3% (inactive)"}
{"smiles": "Cc1cc2c(s1)c1cnn(CC(=O)NCCc3ccccc3)c(=O)c1n2C", "inhibition": "15.1% (inactive)"}
{"smiles": "CCc1c(C)nc(N2CCN(Cc3ccccc3)CC2)[nH]c1=O", "inhibition": "17.7% (inactive)"}
{"smiles": "O=C1C2CCCN2C(c2ccc(Cl)cc2)N1c1nccs1", "note": "(stereo not given)", "inhibition": "11.3% (inactive)"}
{"smiles": "CCCCN(CC)S(=O)(=O)N1CCC(C(=O)NCc2ccc(F)cc2)CC1", "inhibition": "12.4% (inactive)"}
{"smiles": "O=c1c2nnn(Cc3ccccc3)c2ncn1-c1ccccc1", "inhibition": "14.3% (inactive)"}
{"smiles": "CNC(=O)CN(c1cc(C)ccc1OC)S(=O)(=O)c1ccc(C)cc1", "inhibition": "5.72% (inactive)"}
{"smiles": "CCCCC(CC)C(=O)Nc1ccc(Cl)cn1", "note": "(stereo not given)", "inhibition": "13.3% (inactive)"}
{"smiles": "CCOC(=O)N1CCN(S(=O)(=O)c2ccc(Br)s2)CC1", "inhibition": "21.3% (inactive)"}
{"smiles": "CC(=O)Nc1ccc(S(=O)(=O)n2cnc(C)c2)cc1", "inhibition": "-6.5% (inactive)"}
{"smiles": "Cc1ccc(S(=O)(=O)NCCCNC(=O)N2CCOCC2)cc1", "inhibition": "17.8% (inactive)"}
{"smiles": "CC(=O)N(c1ccc(N(C(C)=O)S(=O)(=O)c2cccs2)cc1)S(=O)(=O)c1cccs1", "inhibition": "4.25% (inactive)"}
{"smiles": "CCCCNC(=O)c1c(C)cc(=O)oc1C", "inhibition": "18.4% (inactive)"}
{"smiles": "COC(=O)c1ccc(CSc2nc3ccccc3c(=O)n2Cc2ccco2)o1", "inhibition": "6.37% (inactive)"}
{"smiles": "N#CCCCN1C(=O)C(O)(CC(=O)c2ccc3c(c2)OCCO3)c2ccccc21", "note": "(stereo not given)", "inhibition": "7.56% (inactive)"}
{"smiles": "CN(C)CC(=O)N1c2ccccc2CCc2ccc(NC(=O)c3ccc(N)cc3)cc21", "inhibition": "11.3% (inactive)"}
{"smiles": "CC1=C(C#N)C(=O)NC(C)(C)C1", "inhibition": "13.9% (inactive)"}
{"smiles": "O=C(NCCO)c1scc2c1OCCO2", "inhibition": "16.6% (inactive)"}
{"smiles": "O=C(Cn1ccc2ccccc2c1=O)NCCC(=O)NC1CCN(Cc2ccccc2)CC1", "inhibition": "-8.1% (inactive)"}
{"smiles": "CCOc1cc2[nH]c(=O)n(CCCCC(=O)N3CCCCCC3)c(=O)c2cc1OCC", "inhibition": "14.3% (inactive)"}
{"smiles": "COc1nc(OC)nc(N2CCC(C(=O)NC3CCCCCC3)CC2)n1", "inhibition": "-10% (inactive)"}
{"smiles": "Cc1ccccc1CN1CCNC1=O", "inhibition": "23.3% (inactive)"}
{"smiles": "CCC1(CC)C(=O)C(C)(C)C(=O)OC1c1cccs1", "note": "(stereo not given)", "inhibition": "21.5% (inactive)"}
{"smiles": "O=C(NCc1ccccc1)N1CCn2c(nc3ccccc32)C1", "inhibition": "-0.797% (inactive)"}
{"smiles": "CC1CCN(C(=O)CSc2nnc(-c3cccnc3)n2C2CCCCC2)CC1", "inhibition": "18.4% (inactive)"}
{"smiles": "CCCCNC(=O)Nc1ccnn1C1CCCCC1", "inhibition": "17% (inactive)"}
{"smiles": "COc1ccc(OC)c(C2=NOC(C(=O)NCCN3CCOCC3)C2)c1", "note": "(stereo not given)", "inhibition": "17.7% (inactive)"}
{"smiles": "CCCc1n[nH]c2c1/C(=N/O)CC(c1ccccc1)C2", "note": "(stereo not given)", "inhibition": "8.69% (inactive)"}
{"smiles": "CCOC(=O)C1CCN(C(=O)c2ccc(OC)cc2OC)CC1", "inhibition": "20% (inactive)"}
{"smiles": "CN(CCCC(=O)Nc1ccncc1)S(=O)(=O)c1ccc(Cl)cc1", "inhibition": "-14.2% (inactive)"}
{"smiles": "CCSc1ncc(C#N)c(=O)[nH]1", "inhibition": "2.6% (inactive)"}
{"smiles": "CCOc1ccccc1N1C(=O)CC(Sc2ncccc2C(=O)O)C1=O", "note": "(stereo not given)", "inhibition": "12.2% (inactive)"}
{"smiles": "COc1ccc(Cn2c(C)nc3c(c2=O)c2nc4ccccc4nc2n3Cc2ccco2)cc1", "inhibition": "23.6% (inactive)"}
{"smiles": "CCn1c2ccccc2c2cc(NC(=O)Cc3ccc(S(=O)(=O)N4CCOCC4)s3)ccc21", "inhibition": "25.9% (inactive)"}
{"smiles": "C/C(Cl)=C\\Cn1c(NCCc2ccccc2)nc2c1c(=O)n(C)c(=O)n2C", "inhibition": "12.1% (inactive)"}
{"smiles": "Cc1ccc2cc(CN(CC(C)C)C(=O)C3CCCO3)c(=O)[nH]c2c1", "note": "(stereo not given)", "inhibition": "3.89% (inactive)"}
{"smiles": "COC(=O)C1(C(=O)OC)Sc2ccccc2C1=O", "inhibition": "13% (inactive)"}
{"smiles": "CCn1c(CC(=O)Nc2cccc(OC)c2)nnc1SCC(=O)Nc1nccs1", "inhibition": "4.04% (inactive)"}
{"smiles": "O=C(O)CCc1ccc(-c2cccs2)n1NC(=O)c1ccco1", "inhibition": "20.8% (inactive)"}
{"smiles": "c1nc(NCC2CCCO2)c2[nH]cnc2n1", "note": "(stereo not given)", "inhibition": "13.9% (inactive)"}
{"test": "inhibitors of poly I:C-induced TLR3 signaling, primary screen, cell-based, poly I:C stimulus, luciferase, 10K MLSCN set (AID 602277;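 active means inhibition of the reporter signal at or above 50%; inactive means inhibition below 50%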)", "details": "HEK293-TLR3 RL24 IRF3 luciferase reporter, at 10 µM, stronger effect = higher value"}
{"smiles": "CC1=C(C(N)=O)C(c2ccc(Cl)cc2Cl)n2ncnc2N1", "note": "(stereo not given)", "inhibition": "33.2% (inactive)"}
{"smiles": "Cc1cc2c(s1)c1cnn(CC(=O)NCCc3ccccc3)c(=O)c1n2C", "inhibition": "-1.81% (inactive)"}
{"smiles": "CCc1c(C)nc(N2CCN(Cc3ccccc3)CC2)[nH]c1=O", "inhibition": "10.6% (inactive)"}
{"smiles": "O=C1C2CCCN2C(c2ccc(Cl)cc2)N1c1nccs1", "note": "(stereo not given)", "inhibition": "13.5% (inactive)"}
{"smiles": "CCCCN(CC)S(=O)(=O)N1CCC(C(=O)NCc2ccc(F)cc2)CC1", "inhibition": "15.9% (inactive)"}
{"smiles": "O=c1c2nnn(Cc3ccccc3)c2ncn1-c1ccccc1", "inhibition": "25.9% (inactive)"}
{"smiles": "CNC(=O)CN(c1cc(C)ccc1OC)S(=O)(=O)c1ccc(C)cc1", "inhibition": "6.94% (inactive)"}
{"smiles": "CCCCC(CC)C(=O)Nc1ccc(Cl)cn1", "note": "(stereo not given)", "inhibition": "17.2% (inactive)"}
{"smiles": "CCOC(=O)N1CCN(S(=O)(=O)c2ccc(Br)s2)CC1", "inhibition": "11.6% (inactive)"}
{"smiles": "CC(=O)Nc1ccc(S(=O)(=O)n2cnc(C)c2)cc1", "inhibition": "-8.68% (inactive)"}
{"smiles": "Cc1ccc(S(=O)(=O)NCCCNC(=O)N2CCOCC2)cc1", "inhibition": "16.7% (inactive)"}
{"smiles": "CC(=O)N(c1ccc(N(C(C)=O)S(=O)(=O)c2cccs2)cc1)S(=O)(=O)c1cccs1", "inhibition": "7.23% (inactive)"}
{"smiles": "CCCCNC(=O)c1c(C)cc(=O)oc1C", "inhibition": "14% (inactive)"}
{"smiles": "COC(=O)c1ccc(CSc2nc3ccccc3c(=O)n2Cc2ccco2)o1", "inhibition": "-5.19% (inactive)"}
{"smiles": "N#CCCCN1C(=O)C(O)(CC(=O)c2ccc3c(c2)OCCO3)c2ccccc21", "note": "(stereo not given)", "inhibition": "11.6% (inactive)"}
{"smiles": "CN(C)CC(=O)N1c2ccccc2CCc2ccc(NC(=O)c3ccc(N)cc3)cc21", "inhibition": "26.6% (inactive)"}
{"smiles": "CC1=C(C#N)C(=O)NC(C)(C)C1", "inhibition": "21.4% (inactive)"}
{"smiles": "O=C(NCCO)c1scc2c1OCCO2", "inhibition": "19.5% (inactive)"}
{"smiles": "O=C(Cn1ccc2ccccc2c1=O)NCCC(=O)NC1CCN(Cc2ccccc2)CC1", "inhibition": "0.132% (inactive)"}
{"smiles": "CCOc1cc2[nH]c(=O)n(CCCCC(=O)N3CCCCCC3)c(=O)c2cc1OCC", "inhibition": "18.4% (inactive)"}
{"smiles": "COc1nc(OC)nc(N2CCC(C(=O)NC3CCCCCC3)CC2)n1", "inhibition": "-8.66% (inactive)"}
{"smiles": "Cc1ccccc1CN1CCNC1=O", "inhibition": "26.8% (inactive)"}
{"smiles": "CCC1(CC)C(=O)C(C)(C)C(=O)OC1c1cccs1", "note": "(stereo not given)", "inhibition": "19.6% (inactive)"}
{"smiles": "O=C(NCc1ccccc1)N1CCn2c(nc3ccccc32)C1", "inhibition": "-7.43% (inactive)"}
{"smiles": "CC1CCN(C(=O)CSc2nnc(-c3cccnc3)n2C2CCCCC2)CC1", "inhibition": "16.9% (inactive)"}
{"smiles": "CCCCNC(=O)Nc1ccnn1C1CCCCC1", "inhibition": "18.1% (inactive)"}
{"smiles": "COc1ccc(OC)c(C2=NOC(C(=O)NCCN3CCOCC3)C2)c1", "note": "(stereo not given)", "inhibition": "25% (inactive)"}
{"smiles": "CCCc1n[nH]c2c1/C(=N/O)CC(c1ccccc1)C2", "note": "(stereo not given)", "inhibition": "-7.88% (inactive)"}
{"smiles": "CCOC(=O)C1CCN(C(=O)c2ccc(OC)cc2OC)CC1", "inhibition": "20.5% (inactive)"}
{"smiles": "CN(CCCC(=O)Nc1ccncc1)S(=O)(=O)c1ccc(Cl)cc1", "inhibition": "-29.3% (inactive)"}
{"smiles": "CCSc1ncc(C#N)c(=O)[nH]1", "inhibition": "6.42% (inactive)"}
{"smiles": "CCOc1ccccc1N1C(=O)CC(Sc2ncccc2C(=O)O)C1=O", "note": "(stereo not given)", "inhibition": "13.4% (inactive)"}
{"smiles": "COc1ccc(Cn2c(C)nc3c(c2=O)c2nc4ccccc4nc2n3Cc2ccco2)cc1", "inhibition": "9.91% (inactive)"}
{"smiles": "CCn1c2ccccc2c2cc(NC(=O)Cc3ccc(S(=O)(=O)N4CCOCC4)s3)ccc21", "inhibition": "26.4% (inactive)"}
{"smiles": "C/C(Cl)=C\\Cn1c(NCCc2ccccc2)nc2c1c(=O)n(C)c(=O)n2C", "inhibition": "2.85% (inactive)"}
{"smiles": "Cc1ccc2cc(CN(CC(C)C)C(=O)C3CCCO3)c(=O)[nH]c2c1", "note": "(stereo not given)", "inhibition": "26.4% (inactive)"}
{"smiles": "COC(=O)C1(C(=O)OC)Sc2ccccc2C1=O", "inhibition": "17.2% (inactive)"}
{"smiles": "CCn1c(CC(=O)Nc2cccc(OC)c2)nnc1SCC(=O)Nc1nccs1", "inhibition": "21.5% (inactive)"}
{"smiles": "O=C(O)CCc1ccc(-c2cccs2)n1NC(=O)c1ccco1", "inhibition": "17.9% (inactive)"}
{"smiles": "c1nc(NCC2CCCO2)c2[nH]cnc2n1", "note": "(stereo not given)", "inhibition": "16.7% (inactive)"}
